RORg inh = qHTS for inhibitors of ROR gamma transcriptional activity. Nuclear receptor ROR-gamma (Mus musculus), P51450. Potency, µM (top dose mostly 53.6 µM), inactives show at the highest dose activity change, negative = inhibition, most hits filed as inhibitors. Drosophila S2 Gal4-RORgamma UAS-luciferase reporter, 20 h. 310,000 compounds, 5.4% hits. AID 2551, 2010; note: % is set by controls: 0 for no effect and ±100 for the full control effect; nearly all actives have a fitted effect of over 60% in size
Target sequence (P51450 whole entry, looked up, the tested form may be a part): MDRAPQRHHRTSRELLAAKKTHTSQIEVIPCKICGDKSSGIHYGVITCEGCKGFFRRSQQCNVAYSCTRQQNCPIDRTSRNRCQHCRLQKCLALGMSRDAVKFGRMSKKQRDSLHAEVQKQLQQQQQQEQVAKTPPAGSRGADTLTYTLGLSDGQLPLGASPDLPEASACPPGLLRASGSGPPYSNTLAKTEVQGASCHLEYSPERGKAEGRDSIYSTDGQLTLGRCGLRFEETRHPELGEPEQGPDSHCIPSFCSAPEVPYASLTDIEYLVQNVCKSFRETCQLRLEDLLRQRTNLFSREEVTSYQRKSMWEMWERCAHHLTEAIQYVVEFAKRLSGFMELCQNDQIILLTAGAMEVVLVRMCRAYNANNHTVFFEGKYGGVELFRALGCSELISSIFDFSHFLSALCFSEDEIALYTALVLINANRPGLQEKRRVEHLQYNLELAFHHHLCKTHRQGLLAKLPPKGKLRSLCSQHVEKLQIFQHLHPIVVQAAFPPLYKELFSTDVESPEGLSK
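Stable Schneider cell line, Gal4 DNA-binding domain fused to ROR gamma, UAS-luciferase. Cmpd 1 hr RT → CuSO4 700 uM final → 20 hr RT → luciferase reagent 10 min → luminescence.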
GLP1R inv ag = qHTS of GLP-1 Receptor Inverse Agonists (Inhibition Mode); AID 624417, 2012; HEK293 GLP-1R CRE-luciferase, luminescence, 24 h; GLP-1R form is constitutively active; 410,000 compounds, 1.6% hits; Potency, µM (doses to about 38.3 µM), inactives show top-dose activity change, negative = inhibition, most hits filed as inhibitors; note: % is set by controls: 0 for no effect and ±100 for the full control effect; nearly all actives have a fitted effect of over 55% in size
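qHTS in 1536-well format: reporter HEK293 cells expressing constitutive GLP-1R activity in DMEM + 10% Nu serum, 24 hr with compounds at 37 deg C, luminescence read after 12 min with detection reagent.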
GLP1R cytotox = qHTS of GLP-1 Receptor Inverse Agonists: Cytotox Screen; AID 624418, 2012; 410,000 compounds, 0.13% hits; Potency, µM (top dose mostly 38.3 µM), without a hit: top-dose activity change, negative = inhibition, actives largely listed as inhibitors; HEK293 cAMP-luciferase reporter cells, luminescence, 24 h;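 note: loss of luciferase light is scored as toxicity; % is set by controls: 0 for no effect and ±100 for the full control effect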
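Step one: seed cells (200 cells/uL, DMEM with 10% Nu serum, 1% pen-strep). Step two: 12-hour incubation at 37 deg C. Step three: pin 23 nL compound, incubate 24 hr. Step four: add luciferase reagent, read luminescence 12 min later.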
VP16 counter = VP16 counterscreen qHTS for inhibitors of ROR gamma transcriptional activity; Drosophila S2 Gal4-VP16 UAS-luciferase, luminescence, 20 h; Potency, µM (top dose mostly 53.6 µM), for the others: at the top dose activity, negative = inhibition, usual class: inhibitors; 310,000 compounds, 3.5% hits;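 note: Gal4-VP16 expression switched on by copper sulfate through the metallothionein promoter; % is set by controls: 0 for no effect and ±100 for the full control effect; nearly all actives have a fitted effect of over 50% in size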
GLP1R ag = qHTS of GLP-1 Receptor Agonists. Glucagon-like peptide 1 receptor (Homo sapiens), P43220. HEK293 GLP-1R CRE-luciferase, luminescence, 4-6 h; cells express a hypersensitive GLP-1R form. Potency, µM (top dose mostly 45.6 µM), inactives show at the top dose activation, usual class: activators. 380,000 compounds, 0.007% hits; note: % of control where 0% means no effect
Starred values were filed as active, the others as inactive; ? = inconclusive; / = no result shown; [ ] = dose if it differs, or a comment. Compounds with a hit are over-represented: about 5.9% of the library has one in this group of screens. Calls come from the whole dose curve; as a rule, active = well fitted curve in the direction sought with a large enough effect; inconclusive = small, poorly fitted or top-dose-only effect, or another doubt; inactive = no such curve, though single readings can be large; an effect the other way counts as inactive or inconclusive. Potency is the fitted concentration of half-maximal effect.

SMILES | RORg inh | GLP1R inv ag | GLP1R cytotox | VP16 counter | GLP1R ag
COc1ccc(-c2cc(C(F)(F)F)nc(S(=O)(=O)CCC(=O)N3CCOCC3)n2)cc1 | 8.91µM* | 76.1% | -22.2% | ? | 0.2%
O=C(NNc1cccc(Cl)n1)c1c(Cl)cccc1Cl | -16.8% | -0.1% | 12.2% | -6.0% | -1.0%
Cc1ccc(O)c(NC(=S)NC(=O)Cc2ccc(Cl)cc2)c1 | 12.6µM* | -14.8% | -8.2% | 11.2µM* | -1.0%
CCOC(=O)c1ccc(CN(Cc2ccccc2C)S(=O)(=O)c2ccc(F)c(C(=O)Nc3cccc(OC)c3)c2)cc1 | / | -18.9% | 7.5% | / | /
CCCSc1ccc2nc(-c3ccccc3)cn2c1 | 2.24µM* | 2.51µM* | -0.7% | 6.31µM* | -29.4%
C=C(C(=O)c1ccccc1)C(c1ccccc1)C(C)C(=O)c1ccccc1 (centres undefined) | 2.82µM* | ? | ? | 15.8µM* | 2.1%
Cc1cc(C)c2nc(N3CCC(C(=O)NCCCN4CCCCC4)CC3)sc2c1 | -37.5% | 3.16µM* | ? | 2.2% | -19.6%
COC(=O)C1(C(=O)OC)Cc2conc2[C@H]1c1ccccc1 | -29.7% | / | / | -0.3% | /
Cc1cccn2cc(COc3ccc(-c4ccccc4)cc3)nc12 | 12.6µM* | -30.9% | -17.8% | ? | 22.8%
Brc1ccc(C2C3=C(Nc4ncnn42)c2ccccc2OC3c2ccncc2)cc1 (centres undefined) | ? | ? | -27.3% | -24.9% | -4.3%
CCOC(=O)c1ccc(NC(=S)NCc2ccc(S(N)(=O)=O)cc2)cc1 | -5.8% | 0.9% | 1.5% | -1.8% | 0.5%
Cc1cccc(Nc2nc(-c3ccc(O)c(O)c3)cs2)n1 | 4.47µM* | 76.7% | -22.0% | 5.62µM* | -8.8%
COc1ccc(CCNCc2c(C(=O)O)c(C)n(Cc3ccccc3C)c2C)c(OC)c1 | / | -0.6% | -0.7% | / | /
CC(NCC(O)COCc1cccs1)C1CC2CCC1C2 (centres undefined) | -5.3% | 9.5% | 2.9% | 9.8% | 2.2%
COc1ccccc1Nc1nc(N)nc(CN2CCCCC2)n1 | -40.6% | -7.6%[0.307 µM] | -10.3%[0.307 µM] | -11.6%[10 µM] | -13.8%
Cc1ccc(-c2cc(-c3ccccc3Cl)[nH]n2)c(O)c1 | ? | ? | -1.6% | ? | -3.8%
COc1ccc(/C=N/NC(=O)c2ccc(O)cc2O)cc1CSc1ccccn1 | 0.0891µM* | -0.8% | 68.8% | 2µM* | -3.8%
COc1ccc(CCNC(=O)C(=O)NCC2OCCN2S(=O)(=O)c2ccc(Br)cc2)cc1OC (centres undefined) | ? | 8.0% | 17.8% | 7.94µM* | 0.9%
CN(C)CCCN(C(=O)c1cc(-c2cccs2)nc2ccccc12)c1nc2c(F)cccc2s1 | ? | ? | ? | -22.5% | 2.8%
CCN(CC)C(=O)Cn1c(=O)cc(C)c2c(C)nn(-c3cccc(Cl)c3C)c21 | / | ? | -26.9% | / | /
C=CCN=C1NN=C(c2ccc3c(c2)OCCO3)CS1 | 4.47µM* | -85.5% | ? | 5.62µM* | -1.3%
CC(C)(C)OC(=O)NCCCC[C@H](NC(=O)c1[nH]cnc1C(=O)N[C@@H](Cc1ccccc1)C(=O)OCc1ccccc1)C(=O)OC(C)(C)C | / | -2.3% | 4.8% | / | -3.0%
COC(=O)c1ccc(NC(=S)NCCc2ccccc2C)cc1 | 12.6µM* | ? | ? | 14.1µM* | -5.0%
COc1cc(C(=O)NC(=S)Nc2ccc(Cl)cn2)cc(OC)c1OC | 5.01µM* | 26.2% | 1.0% | 11.2µM* | -2.5%
O=C(NNC1=C(C(=O)C(F)(F)F)CCC1)c1ccccc1O | 11.2µM* | 2.82µM* | 4.4% | ? | -0.9%
CCCOc1ccc(-c2c(C(=O)N/N=C/c3ccncc3)nnn2-c2nonc2N)cc1 | -5.8% | -35.5% | -13.4% | -11.5% | -0.3%
COc1ccc(/C=C2/CSC/C(=C/c3ccc(OC)c(OC)c3)C2=O)cc1OC | / | 5.01µM* | -34.9% | / | 8.9%

Screens from PubChem.
